# Shown are actives, neighbours in structure and some others; about 1.2% of the full set was active somewhere.
# PI4K2A inh: blocks human PI4K2A kinase activity; AID 1346378; purified PI4K2A, ADP-Glo luminescence, 1 h; stronger effect = lower value; activity change, negative = inhibition, % at 76.9 µM; 0.13% of 420,000 active; in the data active = activity change below about -50%; inconclusive = mostly about -30% to -49%;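 also: -100% = wells without enzyme as full effect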
#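 PI4K2A activity was measured by ADP-Glo luminescence: enzyme (4 ug/mL stock) and phosphatidylinositol (1.2 mM stock) in Tris pH 7.5/MgCl2/EGTA/Triton X-100 buffer were reacted with ATP (300 microM stock) for one hour at ambient temperature.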
# TrxR1 inh: blocks rat thioredoxin reductase 1; O89049; 1% of 390,000 active; Potency, µM (series often up to 114 µM), for inactives: top-dose activity change, negative = inhibition, hits mostly inhibitors; recombinant rTrxR1, NADPH fluorescence consumption, selenite substrate; also: potency is read from the fitted curve at half-maximal effect; nearly all actives have a fitted effect of over 65% in size
#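 Rat TrxR1 (90 nM in the dispensed reagent) was pre-reduced with 400 uM NADPH for 5 min at room temperature, then incubated with compound for 15 min. After 400 uM selenite was added, NADPH fluorescence (Ex 340/Em 450 nm) was followed for 8 min.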
# PKM2 act: PKM2 (human) enzyme activation; P14618; purified PKM2, Kinase-Glo ATP luminescence, activation; response scale: 0% is enzyme alone, no compound; Potency, µM (series often up to 57.5 µM), for inactives: top-dose activation, hits mostly activators; 0.34% of 260,000 active; AID 1631; also: potency is read from the fitted curve at half-maximal effect; nearly all actives have a fitted effect of over 55% in size
# Target sequence (P14618 whole entry, looked up): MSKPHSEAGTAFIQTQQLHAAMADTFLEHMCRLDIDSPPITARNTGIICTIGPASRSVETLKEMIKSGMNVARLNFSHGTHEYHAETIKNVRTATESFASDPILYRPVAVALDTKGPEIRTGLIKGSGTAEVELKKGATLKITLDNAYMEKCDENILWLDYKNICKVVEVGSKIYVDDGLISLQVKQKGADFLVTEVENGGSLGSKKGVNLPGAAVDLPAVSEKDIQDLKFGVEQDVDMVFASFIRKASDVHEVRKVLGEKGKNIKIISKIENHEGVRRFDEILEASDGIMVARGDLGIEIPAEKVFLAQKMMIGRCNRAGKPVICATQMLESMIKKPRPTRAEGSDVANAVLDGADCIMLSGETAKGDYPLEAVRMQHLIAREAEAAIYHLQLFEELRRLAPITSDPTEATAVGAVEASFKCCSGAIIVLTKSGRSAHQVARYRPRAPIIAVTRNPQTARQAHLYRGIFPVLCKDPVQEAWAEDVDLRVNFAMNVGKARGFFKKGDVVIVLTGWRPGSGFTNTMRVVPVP
#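 Purified hPK-M2 (>95% pure) converted ADP (0.1 mM final) to ATP with 0.5 mM PEP in 50 mM imidazole pH7.2, KCl, MgCl2, Tween 20, BSA; 1 h at room temperature. ATP detected by Kinase-Glo luminescence.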
# TrxR1 substrate: substrates of rat thioredoxin reductase 1; 0.01% of 390,000 active; AID 588456; O89049; purified TrxR1 substrate turnover, NADPH consumption readout; Potency, µM (titrated, usually from 114 µM), for the others: at the top dose activity change, negative = substrate turnover; also: potency is read from the fitted curve at half-maximal effect; nearly all actives have a fitted effect of over 50% in size
#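 Rat TrxR1, dispensed at 90 nM, was prereduced with 400 uM NADPH (final) for 5 min at ~22 deg C, then incubated with compound 15 min before 400 uM selenite. A first-read NADPH fluorescence drop versus no-compound background flagged substrates.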
# GALK inhibitor: galactokinase (human) inhibition. Potency, µM (titrated, usually from 57.5 µM), without a hit: at the highest dose activity change, negative = inhibition, actives largely listed as inhibitors. Purified GALK, Kinase-Glo residual ATP luminescence. AID 1868. 0.007% of 270,000 active. P51570; also: potency is read from the fitted curve at half-maximal effect
#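 Kinase-Glo Plus luminescence measured ATP left after a 1 h room-temperature reaction. The reaction used 5 nM GALK, 100 uM galactose and 35 uM ATP at pH 8.0 (20 mM HEPES, 5 mM MgCl2, 60 mM NaCl, 1 mM DTT, 0.01% BSA).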
# An asterisk follows results filed as active; i = inactive; u = inconclusive; x = not tested or not shown; [ ] = remark or other dose. Unless noted, calls follow the shape of the dose curve; as a rule, active = well fitted curve in the direction sought with a large enough effect; inconclusive = small, poorly fitted or top-dose-only effect, or another doubt; inactive = no such curve, though single readings can be large; an effect the other way counts as inactive or inconclusive. Unless noted, % is scaled to controls: 0 for no effect and ±100 for the full control effect.
SMILES,PI4K2A inh,TrxR1 inh,PKM2 act,TrxR1 substrate,GALK inhibitor
O=C(NCc1ccco1)c1ccccc1NS(=O)(=O)c1ccc(Cl)s1,-8.4,44.7µM*,0.4%,1.3%,-2.2%
Cc1ccc(Sc2cc(NCCCO)c([N+](=O)[O-])c3nonc23)cc1,-5.5,12.6µM*,3.8%,5.0%,-2.1%
CCOc1ccc(-n2c(SCC(=O)Nc3ccc4cn[nH]c4c3)nnc2-c2ccc(C(C)(C)C)cc2)cc1,0.5,x,x,x,x
COC(=O)[C@]12C[C@H](CC(=O)N3CCOCC3)C(=O)N(CCc3ccc(OC)c(OC)c3)C1=C[C@H](C(C)C)O[C@@H]2C1CC1,2.8,x,x,x,x
O=C(CN1CCCN(S(=O)(=O)c2ccc(Br)cc2)CC1)Nc1cccc(C(F)(F)F)c1,4.2,50.1µM*,x,-6.6%,x
CCOC(=O)CSC1=NC(=O)CS1,2.3,14.1µM*,0.3%,0.5%,0.2%
O=C(OCn1ncc(Cl)c(Cl)c1=O)c1cccc(C(F)(F)F)c1,10.7,15.8µM*,3.2%,2.6%,-6.4%
OCC1O[C@H]([S-])[C@H](O)[C@@H](O)[C@@H]1O.[Au+] (stereo partly specified),-55.1*,0.251µM*,x,12.8%[57.1 µM],x
COc1ccc(S(=O)(=O)N2CCCN(CCC(=O)Nc3cccc(C(F)(F)F)c3)CC2)cc1,-2.5,-7.7%,11.6%,-6.7%,-1.5%
CC(=O)N/C(=C/c1ccccc1)c1sc2ccccc2[n+]1CCCCI,x,44.7µM*,x,-4.6%,x
CCC(C)NC(=O)CS(=O)Cc1nc(-c2cccc(OC)c2)oc1C (stereo unspecified),2.2,25.1µM*,5.7%,10.3%[57.1 µM],2.4%
O=C1C2C3C=CC(O3)C2C(=O)N1CC(O)c1ccccc1 (stereo unspecified),4.4,50.1µM*,10.2%,5.3%,-2.0%
COc1cccc2cc(C(=O)C3=C(O)C(=O)N(CCN4CCOCC4)C3c3ccc(C)o3)oc12 (stereo unspecified),0.1,79.4µM*,-0.5%[0.46 µM],-11.5%,-0.5%
COCCn1c(-c2ccc(-c3ccccc3Cl)o2)nc2c1c(=O)[nH]c(=O)n2CC(C)C,3.4,u,28.2µM*,103.9%,1.2%
COc1cccc(NC(=O)Cn2nc(C)c3c(C)n(-c4ccccc4)nc3c2=O)c1,-3.6,23.4%[57.1 µM],x,6.3%[57.1 µM],x
O=C(c1ccc2c(c1)OCO2)n1nnc2ccccc21,x,x,-1.3%,x,-0.3%
N#CCC(=O)NN,1.4,x,x,x,x
CC1=CN2C(=N)/C(=C/c3ccco3)C(=O)N=C2S1,-9.6,-11.0%,-11.3%,-11.2%,3.5%
O=[N+]([O-])c1ccc(Sc2ccccn2)nc1,2.6,-0.6%,0.8%,-5.3%,-1.4%
COC(=O)C[C@H]1CC[C@H]2[C@H](COc3ccc(NC(=O)Nc4ccccc4F)cc3C(=O)N2C)O1,-3.3,x,x,x,x
CCN(CC(=O)Nc1cc(Cl)ccc1C)C(=O)C1COc2ccccc2O1 (stereo unspecified),-0.2,50.1µM*,x,0.2%,x
COc1cccc(-c2nc(CS(=O)CC(=O)NCCCOC(C)C)c(C)o2)c1 (stereo unspecified),0.2,-35.7%,2.7%,2.1%,-0.5%
Brc1ccc(-c2nc3ncccn3c2Nc2ccc3c(c2)OCCO3)o1,1.3,0.1%[57.1 µM],0.9%,8.2%[57.1 µM],0.5%
Cc1ccccc1-c1nc(CS(=O)CC(=O)NC(C)CCc2ccccc2)c(C)o1 (stereo unspecified),-4.1,2.24µM*,x,8.5%,0.3%
Cc1ccccc1CN1C(=O)c2ccccc2Sc2ccc(C(=O)NC(C)c3ccccc3)cc21 (stereo unspecified),-7.9,22.8%[57.1 µM],x,0.7%[57.1 µM],x
SMILES,PI4K2A inh,TrxR1 inh,PKM2 act,TrxR1 substrate,GALK inhibitor
O=C(c1ccccc1)n1c(=O)c(F)cn(COCCBr)c1=O,0.5,44.7µM*,-0.9%[11.5 µM],9.4%,6.7%
COc1ccc(CNC(=O)OC2CC3CC2[C@H]2CCCCN2C3)cc1 (stereo partly specified),5.1,x,x,x,x
CCc1ccc(NC(=O)CN2C(=O)C3CCCN3c3ccc(S(=O)(=O)N(CC)CC)cc32)cc1 (stereo unspecified),2.7,3.0%[57.1 µM],x,-1.3%[57.1 µM],x
COc1cccc(CCc2nnc(CCC(=O)N3CCN(Cc4ccccn4)CC3)o2)c1,2.3,31.6µM*,5.1%,6.3%,-0.7%
COc1cc2c(cc1NC(=O)CSc1nnc(-c3cccc(Cl)c3)n1Cc1ccco1)oc1ccccc12,-5.8,x,x,x,x
N#CCCN(C(=O)COC(=O)c1nc(Cl)ccc1Cl)c1ccccc1,4.4,-7.0%,x,-8.7%,x
O=C(/C=C/c1ccc([N+](=O)[O-])cc1)Oc1ccc(/C=N/NC(=O)c2ccncc2)cc1,20.0,35.5µM*,x,-4.5%,-8.5%
N#Cc1cccc2c1-c1ccccc1/C2=N/NC(N)=S,0.7,u,x,3.6%[57.1 µM],-5.8%
Cc1c(-c2ccccc2)nc(-c2ccccc2)[nH]c1=O,-1.2,-5.3%,-1.7%,1.9%,2.2%
O=C(Nc1ccc(-c2nc3ncccc3o2)cc1)c1ccco1,-7.8,39.8µM*,0.5%,29.0%,-2.9%
O=S(=O)(NCC1CCN(c2ccc(S(=O)(=O)N3CCOCC3)cc2)CC1)c1ccccc1,-3.7,20.6%[57.1 µM],0.7%,-6.8%[57.1 µM],-0.9%
CCc1cccc(NC(=O)COc2cc(=O)n(CC)c3ccccc23)c1,-1.3,8.8%,x,-1.4%,x
CCOC(=O)c1c(NC(=O)CSc2cn(CCNC(=O)c3c(F)cccc3F)c3ccccc23)sc2c1CCCC2,0.0,16.9%,x,0.8%,x
CCOC(=O)c1c(C)c(-c2ccccc2)n(CC(=O)NCCc2cccc(C)c2)c1C,-6.7,9.7%,x,-0.1%,x
Cc1ccc(C2C(C#N)=C(N)Oc3cc(N)ccc32)cc1 (stereo unspecified),0.2,5.5%,-5.9%[11.5 µM],-7.4%,3.4%
O=c1ccc2ccc(O)cc2o1,-3.1,79.4µM*,x,i,x
O=C(Oc1oc(-c2ccco2)nc1C=Nc1ccccc1)c1ccoc1,-2.9,3.55µM*,3.9%,9.6%,9.6%
Cc1ccc(CS(=O)Cc2ccc(C(=O)NC3CCCCCC3)o2)cc1 (stereo unspecified),-1.3,u,x,9.6%,-7.9%
C/C(=C\C(=O)c1ccccc1)Nc1ccc(O)cc1,-53.6*,6.5%,2.8%,0.5%,2.7%
NC1=NS(=O)(=O)Nc2ccccc21,-3.6,x,x,x,x
O=C1CS(=O)(=O)N(Cc2ccc(F)cc2)c2ccccc21,-7.0,44.7µM*,x,-5.8%,x
COc1cccc(CNC(=O)N2CCN(S(=O)(=O)c3ccc(Cl)cc3)CC2)c1,0.7,23.5%,14.1µM*,1.7%,-0.4%
O=C(N/N=C/c1ccncc1)c1ccccc1[N+](=O)[O-],-0.8,13.0%[57.1 µM],-0.6%,-22.1%[57.1 µM],0.0%
C=CCNc1oc(-c2ccc(-c3ccccc3)cc2)nc1C#N,-4.6,14.1µM*,x,-3.8%,x
COCCN(C(=O)/C=C/c1cccc([N+](=O)[O-])c1)c1c(N)n(Cc2ccccc2)c(=O)[nH]c1=O,3.2,8.0%,3.16µM*,2.0%,-0.4%
